Assay outcomes (PubChem)
An excerpt weighted towards active compounds, which were near 4.7% of everything screened.
DRD3 antagonist: qHTS of D3 Dopamine Receptor Antagonist: qHTS; AID 652054, 2013; D3R cells, DiscoveRx beta-arrestin luminescence, antagonist mode; active compounds read low; max response, negative = inhibition, %; 2.5% of 360,000 active; in the data active means max response below about -50%; inconclusive means no clear call, values can overlap the other calls
Target sequence (P35462 whole entry, looked up): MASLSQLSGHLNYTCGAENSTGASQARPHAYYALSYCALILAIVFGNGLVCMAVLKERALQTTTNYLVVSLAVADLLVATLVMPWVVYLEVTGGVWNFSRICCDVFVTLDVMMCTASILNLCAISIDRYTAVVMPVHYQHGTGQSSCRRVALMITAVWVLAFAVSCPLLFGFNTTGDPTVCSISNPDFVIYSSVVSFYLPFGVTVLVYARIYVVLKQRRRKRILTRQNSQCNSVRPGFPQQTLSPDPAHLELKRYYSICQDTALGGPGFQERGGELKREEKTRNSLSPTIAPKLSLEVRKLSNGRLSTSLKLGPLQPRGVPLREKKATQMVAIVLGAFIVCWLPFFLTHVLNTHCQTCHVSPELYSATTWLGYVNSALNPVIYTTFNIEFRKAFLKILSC
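Cells plated overnight at 1500 cells/well, then exposed to library compounds with dopamine controls for 90 minutes at 37 degrees C. DiscoveRx reagent added for 30–60 minutes at room temperature; luminescence read, quantitative HTS format.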
D3 ag: qHTS of D3 Dopamine Receptor Agonist: qHTS; D(3) dopamine receptor (Homo sapiens), P35462; D3R DiscoveRx beta-arrestin cells, luminescence, 90 min; max activation, %; 0.58% of 410,000 active; AID 652048, 2013; in the data active means max activation above about 30%
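Agonist-mode cell screen: cells plated at 1500/well and incubated overnight at 37 °C, then exposed to library compounds for 90 min at 37 °C. Detection reagent was added for 30–60 min at room temperature, and luminescence was read.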
HepG2 viability: qHTS for Inhibitors of TGF-b: Cytotox Counterscreen. HepG2 CAGA-GFP viability, ATP luminescence, 18 h. Potency, µM (doses to about 46.1 µM), usual class: cytotoxic. 0.76% of 410,000 active. AID 588856, 2011
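HepG2 CAGA-GFP cells (1000/well, DMEM with 1% FBS) received compound, then TGF-beta at 500 pg/mL final, and were incubated 18 hours at 37 degrees C. Viability was read by CellTiter-Glo luminescence. Media-only wells were set as complete cell-killing and DMSO as no toxicity.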
S2 tox: Viability Counterscreen for Primary qHTS for Inhibitors of ATXN expression; 0.49% of 400,000 active; Potency, µM (series often up to 56.7 µM), most hits filed as cytotoxic; AID 651635, 2014; S2 cells (HEK-293 line with an ATXN2-luciferase reporter) viability, CellTiter-Fluor protease fluorescence, 24 h; further: nearly all actives have a fitted effect of over 40% in size
ATXN2 expr inh: Primary qHTS for Inhibitors of ATXN expression. 0.72% of 360,000 active. HEK-293 ATXN2-luciferase reporter, luminescence, 24 h. Potency, µM (doses to about 57 µM), usual class: inhibitors. AID 1745845, 2022; further: nearly all actives have a fitted effect of over 55% in size
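qHTS (up to 57 uM final) was run with 24 h compound exposure of reporter cells at 37 °C. Each well was multiplexed: SteadyGlo luminescence measured ATXN2-luciferase expression after a fluorogenic Gly-Phe-AFC viability readout (25 uM final).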
TGFb inhibitor: qHTS for Inhibitors of TGF-b | Potency, µM (top dose mostly 46.1 µM), actives largely listed as inhibitors | HepG2 CAGA-GFP TGF-b/SMAD3 reporter, GFP fluorescence, 18 h; TGF-beta stimulated, 500 pg/mL final | 1.2% of 410,000 active; further: nearly all actives have a fitted effect of over 65% in size
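HEPG2 CAGA-GFP, 1000 cells/well; 2 h settle, 37 C; cpd via pin tool; TGF-b 500 pg/mL final; 18 h, 37 C; GFP imaging ex488/em500-530; %Activity normalised to -TGF-b and +DMSO controls; CRC fit, curve class.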
Hits are given with their value; ! = not active in a repeat. Unless noted, the call rests on the fitted dose curve; in most records, active means well fitted curve in the direction sought with a large enough effect; inconclusive means small, poorly fitted or top-dose-only effect, or another doubt; inactive means no such curve, though single readings can be large; an effect the other way counts as inactive or inconclusive.

For O=S(=O)(c1ccc(Cl)s1)N1CCN(Cc2ccccc2)CC1 the results were DRD3 antagonist -59, D3 ag inactive, HepG2 viability inactive, S2 tox inactive, ATXN2 expr inh inactive and TGFb inhibitor inactive.
C#CCCc1ccccc1/C=[N+](/C)[O-] was read as DRD3 antagonist inactive, D3 ag inactive, HepG2 viability inactive, S2 tox inactive, ATXN2 expr inh inactive and TGFb inhibitor 16µM.
`O=C(NCC1Cc2cc(F)cc(-c3cccnc3)c2O1)c1cnn(-c2ccccc2)c1` (stereo unspecified) gave S2 tox inactive.
For CCc1nn(CC(=O)N2CCCCC2)c(=O)c2cc3occc3n12 the results were D3 ag inactive, HepG2 viability inactive, S2 tox inactive, ATXN2 expr inh inactive and TGFb inhibitor inactive.
`C[C@H](c1ccccc1)N1C[C@H](COCc2ccccc2)Oc2cc(N3CC[C@H](N(C)C)C3)ccc2S1(=O)=O` gave DRD3 antagonist inactive, D3 ag inactive, S2 tox 16µM and ATXN2 expr inh inconclusive.
COCC(=O)Nc1cc(Cl)ccc1C was read as DRD3 antagonist inactive, D3 ag inactive, HepG2 viability inactive, S2 tox inactive, ATXN2 expr inh inactive and TGFb inhibitor inactive.
CCOc1ccc(C(=O)Nc2c(C(=O)Nc3ccccc3F)oc3ccccc23)cc1OCC was read as D3 ag inactive, HepG2 viability inactive, S2 tox inactive, ATXN2 expr inh inactive and TGFb inhibitor inactive.
`CCc1cccc(NS(=O)(=O)c2ccc3c(c2)CC(C)N3C(=O)C2CC2)c1` (stereo unspecified) gave D3 ag inactive, HepG2 viability inactive, S2 tox inconclusive, ATXN2 expr inh inactive and TGFb inhibitor 7.1µM.
For CC(C)CCN(C(=O)Nc1ccc(Cl)cc1)C1CCN(C(C)C)CC1 the results were DRD3 antagonist -59.2, D3 ag inactive, HepG2 viability inactive, S2 tox inactive and TGFb inhibitor inactive.
For COc1cccc(NC(=S)NC(Cc2ccccc2)c2ccccc2)c1 (stereo unspecified) the results were DRD3 antagonist inactive, D3 ag inactive, HepG2 viability inactive, S2 tox inactive and TGFb inhibitor 22.4µM.
CC(=O)N[C@H]1[C@@H]([C@H](O)[C@H](O)CO)OC(C(=O)O)=C[C@@H]1N=C(N)N was read as ATXN2 expr inh inactive.
`COc1cc(NCCCCCCN)c2ncccc2c1OC` gave DRD3 antagonist inactive, D3 ag inactive, HepG2 viability inactive, S2 tox inconclusive, ATXN2 expr inh 16µM and TGFb inhibitor inactive.
For O=P(Cc1nnco1)(c1ccccc1)c1ccccc1 the results were DRD3 antagonist -63, D3 ag inactive, HepG2 viability inactive, S2 tox inactive, ATXN2 expr inh inactive and TGFb inhibitor inactive.
CCCCOc1ccc(-c2nnn(CCC(=O)N3CCOCC3)n2)cc1 was read as DRD3 antagonist -96, D3 ag inactive, HepG2 viability inactive, S2 tox inactive, ATXN2 expr inh inactive and TGFb inhibitor inactive.
Screening CCCN(CCC)CCCn1c(=O)[nH]c2ccccc21 returned DRD3 antagonist inconclusive, D3 ag inactive, HepG2 viability inactive, S2 tox inconclusive, ATXN2 expr inh inactive and TGFb inhibitor inactive.
`COc1ccc(C2CC(=O)c3cnc(Nc4cc(C)cc(C)c4)nc3C2)cc1` (stereo unspecified) gave DRD3 antagonist inactive, D3 ag 49, HepG2 viability inactive, S2 tox inactive, ATXN2 expr inh inactive and TGFb inhibitor inactive.
COc1ccc(/C=C/c2cc(C(=O)O)c3ccccc3n2)cc1 was read as DRD3 antagonist inactive, D3 ag inactive, HepG2 viability inactive, S2 tox inactive, ATXN2 expr inh 2.2µM and TGFb inhibitor inactive.
For COc1ccc(OCC(=O)Nc2ccc(N3CCN(C(=O)c4ccco4)CC3)cc2)cc1 the results were DRD3 antagonist inactive, D3 ag inactive, HepG2 viability inactive, S2 tox inactive, ATXN2 expr inh inactive and TGFb inhibitor inactive.
`CCCc1nc(C)c2c(=O)[nH]c(-c3cc(S(=O)(=O)N4CCN(CC)CC4)ccc3OCC)nn12` gave DRD3 antagonist inactive, D3 ag inactive, HepG2 viability inactive, S2 tox inactive, ATXN2 expr inh 19.3µM! and TGFb inhibitor inactive.
NNC(=O)CN1C(c2ccccc2)=Nc2ccc(Br)cc2C1c1ccccc1 (stereo unspecified) was read as DRD3 antagonist inactive, D3 ag inactive, HepG2 viability inactive, S2 tox inactive, ATXN2 expr inh inactive and TGFb inhibitor inactive.
Screening N#C/C(=C\c1ccc(N2CCOCC2)o1)C(=O)NC1CCCCC1 returned DRD3 antagonist inactive, D3 ag inactive, HepG2 viability inactive, S2 tox inactive, ATXN2 expr inh inactive and TGFb inhibitor inactive.
For Cc1cccc(C=NNc2cc(N3CCOCC3)nc(OCCc3ccccn3)n2)c1 the results were ATXN2 expr inh 0.97µM.
Screening C[C@H]1[C@H]2CC[C@H]3[C@@H]4CC=C5C[C@@H](N(C)C)CC[C@]5(C)[C@H]4CC[C@]23CN1C returned D3 ag inactive, S2 tox inconclusive and ATXN2 expr inh inactive.
`CS(=O)(=O)c1ccc(C(=O)OCC(=O)N2CCOCC2)cc1[N+](=O)[O-]` gave HepG2 viability 8.9µM, S2 tox inconclusive, ATXN2 expr inh inconclusive and TGFb inhibitor 7.1µM.
Screening COC(=O)[C@H](Cc1ccccc1)NC(=O)c1ccc2ccccc2n1 returned DRD3 antagonist inactive, D3 ag inactive, HepG2 viability inactive, S2 tox inactive, ATXN2 expr inh inactive and TGFb inhibitor inactive.
O=C(Nc1nnc(S(=O)(=O)N2CCCc3ccccc32)s1)c1ccccc1Cl was read as D3 ag inactive, HepG2 viability inactive, S2 tox inactive, ATXN2 expr inh inactive and TGFb inhibitor inconclusive.
For Cc1ccccc1Oc1ccc2c(c1)[C@@H]1C[C@H]3[C@@H](C(=O)N1CC2)[C@H](C)ON3C the results were DRD3 antagonist inactive, D3 ag 30.9, HepG2 viability inactive, S2 tox inactive, ATXN2 expr inh inactive and TGFb inhibitor inconclusive.
